# Laboratory results: article PMC4336329 (PLoS ONE, 2015)
# The whole screen tested about 310,000 compounds, of which about 14,000 (4.5%) showed an effect of 50% or more. Effects have a minus sign here. The full list was thinned out, with strong results kept by preference.
# Target: human ether-à-go-go-related gene (hERG) potassium channel (human, UniProt Q12809)
# Assay: primary screen, population patch clamp on CHO cells stably expressing hERG; higher = less effect of the substance
# 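Further: peak tail current of the secondary pulse compared with the same well before compound.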
# Sequence of human ether-à-go-go-related gene (hERG) potassium channel (Q12809 whole entry, looked up): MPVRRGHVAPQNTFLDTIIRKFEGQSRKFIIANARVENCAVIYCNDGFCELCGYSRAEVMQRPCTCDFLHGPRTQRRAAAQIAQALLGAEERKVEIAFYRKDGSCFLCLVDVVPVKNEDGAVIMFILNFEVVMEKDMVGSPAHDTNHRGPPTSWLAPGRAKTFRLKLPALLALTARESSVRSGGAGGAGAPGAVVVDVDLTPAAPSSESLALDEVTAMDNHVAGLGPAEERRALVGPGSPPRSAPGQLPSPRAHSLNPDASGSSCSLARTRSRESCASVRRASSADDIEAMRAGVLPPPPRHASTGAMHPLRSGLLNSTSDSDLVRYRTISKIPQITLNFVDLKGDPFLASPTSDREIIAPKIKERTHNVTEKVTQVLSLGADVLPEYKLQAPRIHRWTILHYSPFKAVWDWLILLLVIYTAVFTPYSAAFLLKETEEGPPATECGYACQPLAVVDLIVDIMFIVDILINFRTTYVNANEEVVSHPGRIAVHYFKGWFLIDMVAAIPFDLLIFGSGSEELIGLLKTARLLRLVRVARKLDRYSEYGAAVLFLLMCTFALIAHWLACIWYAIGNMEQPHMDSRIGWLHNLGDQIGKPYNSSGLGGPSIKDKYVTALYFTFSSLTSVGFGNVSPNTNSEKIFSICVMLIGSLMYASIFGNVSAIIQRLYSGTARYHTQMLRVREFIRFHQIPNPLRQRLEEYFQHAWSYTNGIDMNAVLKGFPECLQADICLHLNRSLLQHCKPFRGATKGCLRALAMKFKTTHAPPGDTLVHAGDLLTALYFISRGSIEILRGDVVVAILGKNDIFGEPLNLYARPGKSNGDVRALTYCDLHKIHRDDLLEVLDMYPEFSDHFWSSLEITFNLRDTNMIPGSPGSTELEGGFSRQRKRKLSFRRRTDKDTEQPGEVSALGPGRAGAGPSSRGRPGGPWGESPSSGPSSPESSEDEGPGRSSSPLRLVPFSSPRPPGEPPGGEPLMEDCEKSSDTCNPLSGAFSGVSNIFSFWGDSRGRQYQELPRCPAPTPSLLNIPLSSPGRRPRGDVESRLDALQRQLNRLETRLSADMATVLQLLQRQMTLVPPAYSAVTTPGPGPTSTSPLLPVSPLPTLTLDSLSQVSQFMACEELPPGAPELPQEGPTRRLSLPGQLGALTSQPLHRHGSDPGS
row,SMILES,"hERG current change (%, negative = inhibition) at 10uM"
1,COc1ccc2[nH]c3c(c2c1)CCN1C(=O)N([C@@H](C)C(=O)NC2CCN(Cc4ccccc4)CC2)C(=O)[C@]31C,-48.8%
2,COc1ccc(C2C(C#N)=C(N)OC3=C2C(=O)CC(C)(C)C3)cc1Cn1cc([N+](=O)[O-])cn1 (stereo not drawn),-6.92%
3,COc1ccccc1NCCC(=O)OCC(=O)NC1CCCC(C)C1C (stereo not drawn),9.37%
4,CCOC(=O)c1c(NC(=O)CN2CCN(C(=O)c3ccco3)CC2)sc2c1CCCC2,-8.72%
5,Cl.O=C(c1cccc(S(=O)(=O)N2CCCCC2)c1)N1CCN(Cc2ccccc2)CC1,-56.6%
6,CCCC(=O)Nc1cc(Cl)ccc1N1CCN(C(=O)CC)CC1,-33.1%
7,O=C(Nc1ccc(C(=O)N2CCCC2)cc1)c1ccccc1Br,19.8%
8,CCCCCCn1c(O)c(C=NC2CCN(Cc3ccccc3)CC2)c(=O)[nH]c1=O,-65.7%
9,CCNCCOC(c1ccccc1)c1ccccc1.Cl,-31.8%
10,COc1ccc(CN(C)C(C)C(=O)Nc2ccc(S(=O)(=O)N3CCCCC3)cc2)cc1F (stereo not drawn),-19.7%
11,c1ccc2nc3c(nc2c1)c1ccccc1n3CCN1CCOCC1,-48.5%
12,COc1ccc(OCC(=O)N(Cc2cccs2)C2CCS(=O)(=O)C2)cc1 (stereo not drawn),-6.75%
13,CN(C)CCCN(C(=O)c1ccc2c(c1)OCCO2)c1nc2cc3c(cc2s1)OCO3.Cl,-56%
14,CCc1ccc(C(=O)Nc2cccc(-c3nn[nH]n3)c2)s1,16.9%
15,O=C(N/N=C/c1cccs1)c1cnccn1,-1.91%
16,O=C(CC(c1ccccc1)c1ccccc1)NCCOCc1ccccc1,-12.6%
17,CNC(=O)/C(=C\C=C\c1ccccc1)NC(=O)c1ccc([N+](=O)[O-])cc1,-77.6%
18,Nc1ccc(C(=O)Nc2ccccc2C(=O)O)cc1,10.2%
19,O=C1C(=O)N(CCS(=O)(=O)c2ccccc2)c2ccc(F)cc21,8.67%
20,Cc1ccc(C(=O)Nc2ccc(N3CCOCC3)cc2)cc1S(=O)(=O)N1CCCCC1,-10.1%

row,SMILES,"hERG current change (%, negative = inhibition) at 10uM"
1,O=C(Nc1ccc(F)cc1F)c1cc(=O)n(-c2ccccc2)c(=O)[nH]1,6.37%
2,CCOc1cc(C(=O)OC(C)C(=O)Nc2ccc(S(N)(=O)=O)cc2)ccc1OCC(=O)N1CCOCC1 (stereo not drawn),-5.65%
3,COCCNCCCCOc1ccccc1-c1ccccc1.O=C(O)C(=O)O,-27.5%
4,CC(=O)N1CCc2cc(N=NC3=C(O)CCCC3=O)ccc21,9.61%
5,CCOC(=O)c1cc(S(=O)(=O)N2CCc3ccccc32)cn1C,-0.504%
6,O=C(O)CCNC(=O)/C(=C/C=C/c1ccccc1)NC(=O)c1ccccc1,16.6%
7,CCOc1ccccc1C(=O)Nc1cc(Cl)ccc1O,14.7%
8,CSCC(=O)N1CCC(n2nccc2NC(=O)CCCc2ccccc2)CC1,-17.6%
9,COCC(=O)Nc1nnc(Cc2ccc(OC)c(OC)c2)s1,-7.97%
10,O=C(Cc1ccccc1)NCCSCc1ccc(Cl)cc1,-9.5%
11,C/C(=N\NC(=O)c1ccccn1)c1ccc(Cl)cc1,5.74%
12,CCC(CO)NC(=O)c1cccc(S(=O)(=O)N2c3ccccc3CC2C)c1 (stereo not drawn),2.65%
13,CCN(CC)CCCNC(=O)Cn1nc(-c2ccccc2)ccc1=O,-24.4%
14,CCN(CC(=O)Nc1cccc(S(=O)(=O)N2CCOCC2)c1)Cc1ccccc1,-4.27%
15,Cn1ncc([N+](=O)[O-])c1C(=O)Nc1nc2ccccc2n1CCN1CCCCC1,-25.1%
16,O=C(Nc1cccc(S(=O)(=O)N2CCCCC2)c1)c1ccc([N+](=O)[O-])o1,-51.4%
17,CS(=O)(=O)N(CC(=O)N1CCN(c2ccc(F)cc2)CC1)c1cccc(Cl)c1,-49.9%
18,CCCCn1c(SCC(=O)NC2CCCC2)nnc1-c1ccco1,-54.8%
19,C#Cc1ccc(CN2CCC(N3CCC(C(=O)NCc4ccccn4)CC3)CC2)cc1,-72.2%
20,CN1CCN(CCOc2cccc(Cl)c2)CC1.Cl,1.19%

row,SMILES,"hERG current change (%, negative = inhibition) at 10uM"
1,COc1ccc(CCNC(=O)c2coc3ccccc3c2=O)cc1OC,-4.09%
2,CC(=O)Nc1cccc(NC(=O)c2cccc(OCc3ccccc3)c2)c1,10.6%
3,CNC(=S)NNC(=O)c1ccc(N(C)C)cc1,0.516%
4,COc1ccc(C2c3c(ncn(CCCO)c3=N)Oc3ccc4ccccc4c32)cc1 (stereo not drawn),-33.9%
5,Cc1ccc(-c2csc3ncnc(N4CCN(C)CC4)c23)cc1C,-18.7%
6,CC(=O)NC(C)c1cc(Cl)c2ccccc2c1O (stereo not drawn),1.04%
7,COc1ccc(C2CC(c3ccccc3)Nc3nc(NC(=O)c4cccs4)nn32)cc1 (stereo not drawn),-52%
8,CCOc1cccc(CNCCO)c1OCc1ccc(Cl)cc1.Cl,-53.2%
9,O=C(Nc1ccc(Cl)cn1)C1CCCN(c2ncnc3c2nc2n3CCCCC2)C1 (stereo not drawn),-57.7%
10,CSc1ccc(Cl)c(C(=O)N(C)CC(=O)Nc2ccc(N3CCOCC3)cc2)c1,-0.854%
11,O=[N+]([O-])c1ccc(OCCCCN2CCCCC2)cc1,-69.4%
12,C=CCSc1n[nH]c(-c2cccs2)n1,14.4%
13,C#Cc1ccc(CN2CCCC(C(=O)Nc3ccccc3Oc3cccnc3)C2)cc1 (stereo not drawn),-58.5%
14,Cc1noc(C)c1C(=O)Nc1ccccc1C(=O)NCCc1ccccc1,8.93%
15,Cc1cccc(N2CCN(C(=O)Cc3cn(C)c4ccccc34)CC2)c1C,-7.32%
16,Cc1ccc(C(=O)Nc2ccc3c4c(cccc24)CC3)cc1[N+](=O)[O-],-1.54%
17,COc1ccc(Nc2nnc(Cc3ccncc3)c3ccccc23)c(OC)c1,-72.7%
18,Cc1ccc(CN(C(=O)c2cc(=O)c3cc(C)cc(C)c3o2)C2CCS(=O)(=O)C2)cc1 (stereo not drawn),-32.1%
19,O=C(CSc1nnc(-c2cccnc2)n1-c1ccccc1)Nc1ccccn1,-41%
20,O=C(O)CCCN=C1NC2(CCCC2)Cc2ccccc21,-39.6%
